# From PubChem BioAssay (NCATS)
# Unmarked numbers belong to inactive results. Inconclusive results are not listed. The list shows a part of the results. A call without a number means that no potency is given here. Calls of active or inactive are those of the source. Unless noted, the call rests on the fitted dose curve; in most records, active means well fitted curve in the direction sought with a large enough effect; inconclusive means small, poorly fitted or top-dose-only effect, or another doubt; inactive means no such curve, though single readings can be large; an effect the other way counts as inactive or inconclusive.
# Assays:
# [1] = target: Rap guanine nucleotide exchange factor 3 (Homo sapiens) (UniProt O95398); assay: Confirmatory qHTS for agonist of cAMP-regulated guanine nucleotide exchange factor 3 (EPAC1) (AID 1645881);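 further: EPAC1 catalysed release of BODIPY-GDP from Rap1B seen as fluorescence loss; nearly all actives have a fitted effect of over 75% in size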
# Rap guanine nucleotide exchange factor 3 (Homo sapiens), sequence (O95398 whole entry, looked up): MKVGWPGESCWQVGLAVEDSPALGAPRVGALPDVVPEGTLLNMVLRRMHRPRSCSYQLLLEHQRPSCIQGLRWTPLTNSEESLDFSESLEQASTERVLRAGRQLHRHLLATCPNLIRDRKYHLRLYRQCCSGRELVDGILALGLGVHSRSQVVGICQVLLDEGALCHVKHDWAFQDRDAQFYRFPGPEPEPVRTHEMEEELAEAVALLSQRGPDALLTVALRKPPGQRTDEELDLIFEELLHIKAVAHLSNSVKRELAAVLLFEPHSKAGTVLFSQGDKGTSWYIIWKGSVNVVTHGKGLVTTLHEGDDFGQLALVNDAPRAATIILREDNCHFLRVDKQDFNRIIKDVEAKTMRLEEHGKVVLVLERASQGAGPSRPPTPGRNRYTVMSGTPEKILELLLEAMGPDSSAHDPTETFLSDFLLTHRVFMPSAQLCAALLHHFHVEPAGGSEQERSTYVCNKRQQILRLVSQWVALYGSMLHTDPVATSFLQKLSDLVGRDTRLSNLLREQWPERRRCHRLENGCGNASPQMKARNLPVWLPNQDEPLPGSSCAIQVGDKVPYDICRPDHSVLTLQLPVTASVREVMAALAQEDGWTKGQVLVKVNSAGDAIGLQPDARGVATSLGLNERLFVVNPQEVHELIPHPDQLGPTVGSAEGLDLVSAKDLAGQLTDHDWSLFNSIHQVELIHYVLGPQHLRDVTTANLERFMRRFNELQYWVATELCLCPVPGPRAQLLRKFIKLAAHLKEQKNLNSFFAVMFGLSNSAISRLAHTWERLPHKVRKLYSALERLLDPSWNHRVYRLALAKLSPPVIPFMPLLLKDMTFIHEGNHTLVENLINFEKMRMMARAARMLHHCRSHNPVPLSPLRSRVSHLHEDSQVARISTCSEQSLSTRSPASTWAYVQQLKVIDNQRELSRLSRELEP
# [2] = target: Rap guanine nucleotide exchange factor 4 (Homo sapiens) (UniProt Q8WZA2); assay: Confirmatory qHTS for agonist of cAMP-regulated guanine nucleotide exchange factor 4 (EPAC2) (AID 1645884);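 further: nucleotide exchange releases bodipy-GDP from Rap1 and this lowers its fluorescence; nearly all actives have a fitted effect of over 65% in size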
# Rap guanine nucleotide exchange factor 4 (Homo sapiens), sequence (Q8WZA2 whole entry, looked up): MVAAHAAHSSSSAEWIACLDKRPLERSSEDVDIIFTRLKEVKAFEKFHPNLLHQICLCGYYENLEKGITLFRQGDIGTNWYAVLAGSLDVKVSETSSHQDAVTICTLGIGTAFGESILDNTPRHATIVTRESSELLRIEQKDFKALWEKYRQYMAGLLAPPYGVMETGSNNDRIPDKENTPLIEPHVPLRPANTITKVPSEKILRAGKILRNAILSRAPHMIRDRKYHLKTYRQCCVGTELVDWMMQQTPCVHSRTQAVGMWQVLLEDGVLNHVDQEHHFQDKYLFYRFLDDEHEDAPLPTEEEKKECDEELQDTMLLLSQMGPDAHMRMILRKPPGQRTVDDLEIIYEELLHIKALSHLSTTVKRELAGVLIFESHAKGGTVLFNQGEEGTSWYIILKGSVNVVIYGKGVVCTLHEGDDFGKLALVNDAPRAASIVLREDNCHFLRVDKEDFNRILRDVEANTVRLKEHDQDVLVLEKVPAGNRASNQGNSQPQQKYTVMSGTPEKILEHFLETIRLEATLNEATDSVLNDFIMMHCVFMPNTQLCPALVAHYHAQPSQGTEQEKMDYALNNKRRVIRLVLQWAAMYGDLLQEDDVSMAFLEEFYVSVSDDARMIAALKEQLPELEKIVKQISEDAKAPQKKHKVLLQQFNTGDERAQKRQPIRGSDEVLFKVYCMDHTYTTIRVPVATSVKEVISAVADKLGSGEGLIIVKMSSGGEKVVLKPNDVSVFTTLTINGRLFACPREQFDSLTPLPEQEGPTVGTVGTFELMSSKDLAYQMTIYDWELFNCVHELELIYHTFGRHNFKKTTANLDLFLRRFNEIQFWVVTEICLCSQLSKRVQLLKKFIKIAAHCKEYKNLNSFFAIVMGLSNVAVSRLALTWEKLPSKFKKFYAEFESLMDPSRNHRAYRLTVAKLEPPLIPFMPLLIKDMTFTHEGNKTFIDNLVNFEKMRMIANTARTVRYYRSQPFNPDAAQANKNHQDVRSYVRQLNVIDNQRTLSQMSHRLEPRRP
# [3] = target: Rap guanine nucleotide exchange factor 4 (Homo sapiens) (UniProt Q8WZA2); assay: Confirmatory qHTS for antagonist of cAMP-regulated guanine nucleotide exchange factor 4 (EPAC2) (AID 1645885); further: nearly all actives have a fitted effect of over 25% in size
# [4] = target: Rap guanine nucleotide exchange factor 3 (Homo sapiens) (UniProt O95398); assay: Counterscreen qHTS for antagonist of cAMP-regulated guanine nucleotide exchange factor 3 (EPAC1) (AID 1645888);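 further: fluorescence loss as bound BODIPY-GDP is released from Rap1B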
# Method in brief: (§1)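 Measured: fluorescence of BODIPY-GDP bound to Rap1B, which falls as exchange proceeds. Conditions include 50 uM competing GDP, 5 and 30 min reads, and a later cAMP challenge for antagonist detection.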
# [5] = target: Rap guanine nucleotide exchange factor 3 (Homo sapiens) (UniProt O95398); assay: Counterscreen qHTS for agonist of cAMP-regulated guanine nucleotide exchange factor 3 (EPAC1) (AID 1645889); further: nearly all actives have a fitted effect of over 40% in size
# Method in brief: as §1
# [6] = AP1 Signaling Pathway (AID 357; active means well fitted curve in either direction with a large enough effect, not every such curve was filed as active;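 further: ME-180 reporter cells stimulated with EGF at its EC50 level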); conditions: ME-180 AP-1-bla reporter, EGF-induced, beta-lactamase ratio, 5 h; at 7.69 µM (top of the series) unless noted
# Method in brief: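 Read-out was the 460nm/530nm emission ratio (excitation 405nm) after CCF4 loading for 2.5 hours at room temperature. Cells carried an AP-1-driven beta-lactamase reporter, were stimulated with EC50 EGF plus compound for 5 hours, and AC50 values came from titrations.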
# [7] = NFAT Signaling Pathway (AID 444; active means well fitted curve in either direction with a large enough effect, not every such curve was filed as active;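 further: carbachol stimulus at about its EC50 of 1 µM final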); conditions: Jurkat NFAT-bla M1, carbachol, beta-lactamase ratio, 5 h; at 7.69 µM (top of the series) unless noted
# Method in brief: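 Jurkat cells carrying an NFAT-driven β-lactamase reporter and co-transfected muscarinic M1 receptor were treated with compound plus carbachol (1 uM final, an EC50 level) for 5 h at 37 °C. CCF4 loading followed for 1 h at RT; 460/530 nm ratio gave %activity.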
# [8] = Stat Signaling Pathway (AID 446; active means well fitted curve in either direction with a large enough effect, not every such curve was filed as active;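 further: ME-180 cervical cancer cells given 40 pM IL-6 alongside compound; SIE-controlled beta-lactamase reporter measured as 460/530 nm FRET emission ratio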)
# Method in brief: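 Reporter line: ME-180 cervical carcinoma, SIE-beta-lactamase. Treatment: compound with 40 pM IL-6, 5 hrs, 37 C, in low-serum OPTI-MEM with 10 mM HEPES pH 7.3. Detection: 460/530 nm fluorescence.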
# [9] = target: Glucocorticoid receptor (Homo sapiens) (UniProt P04150); assay: GR-GFP Redistribution (AID 450;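 active means compounds whose dose series gives a full or clear partial fitted curve of increased nuclear translocation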; further: potency means the concentration at half of the fitted maximal effect); conditions: U2OS GR-GFP nuclear translocation, laser cytometry, 2 h
# Glucocorticoid receptor (Homo sapiens), sequence (P04150 whole entry, looked up): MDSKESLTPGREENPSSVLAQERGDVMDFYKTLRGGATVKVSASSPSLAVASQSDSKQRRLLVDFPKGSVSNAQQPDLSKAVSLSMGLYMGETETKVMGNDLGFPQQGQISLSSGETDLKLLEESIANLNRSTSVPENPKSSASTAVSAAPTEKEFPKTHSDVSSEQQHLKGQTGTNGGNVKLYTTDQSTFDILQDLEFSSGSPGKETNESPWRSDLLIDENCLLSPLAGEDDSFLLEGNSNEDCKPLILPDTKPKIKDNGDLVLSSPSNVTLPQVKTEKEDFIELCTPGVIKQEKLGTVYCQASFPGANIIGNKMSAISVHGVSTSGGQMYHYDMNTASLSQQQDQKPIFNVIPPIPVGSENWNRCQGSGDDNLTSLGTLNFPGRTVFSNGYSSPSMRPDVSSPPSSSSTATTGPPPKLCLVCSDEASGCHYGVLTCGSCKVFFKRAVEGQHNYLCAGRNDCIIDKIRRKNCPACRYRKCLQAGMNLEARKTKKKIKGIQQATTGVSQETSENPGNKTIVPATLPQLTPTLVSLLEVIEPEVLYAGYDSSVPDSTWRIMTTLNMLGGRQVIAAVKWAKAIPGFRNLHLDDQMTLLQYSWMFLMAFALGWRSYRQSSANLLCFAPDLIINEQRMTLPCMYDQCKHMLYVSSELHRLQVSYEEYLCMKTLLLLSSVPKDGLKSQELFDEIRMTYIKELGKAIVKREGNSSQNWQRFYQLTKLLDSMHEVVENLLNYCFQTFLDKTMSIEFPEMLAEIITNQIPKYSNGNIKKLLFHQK
# [10] = target: Tyrosyl-DNA phosphodiesterase 1 (Homo sapiens) (UniProt Q9NUW8); assay: Confirmation Assay for Inhibitors of Tyrosyl-DNA Phosphodiesterase (TDP1) (AID 489007); conditions: recombinant human TDP1 enzymatic activity, dose-response; further: potency means the concentration at half of the fitted maximal effect; nearly all actives have a fitted effect of over 40% in size
# Tyrosyl-DNA phosphodiesterase 1 (Homo sapiens), sequence (Q9NUW8 whole entry, looked up): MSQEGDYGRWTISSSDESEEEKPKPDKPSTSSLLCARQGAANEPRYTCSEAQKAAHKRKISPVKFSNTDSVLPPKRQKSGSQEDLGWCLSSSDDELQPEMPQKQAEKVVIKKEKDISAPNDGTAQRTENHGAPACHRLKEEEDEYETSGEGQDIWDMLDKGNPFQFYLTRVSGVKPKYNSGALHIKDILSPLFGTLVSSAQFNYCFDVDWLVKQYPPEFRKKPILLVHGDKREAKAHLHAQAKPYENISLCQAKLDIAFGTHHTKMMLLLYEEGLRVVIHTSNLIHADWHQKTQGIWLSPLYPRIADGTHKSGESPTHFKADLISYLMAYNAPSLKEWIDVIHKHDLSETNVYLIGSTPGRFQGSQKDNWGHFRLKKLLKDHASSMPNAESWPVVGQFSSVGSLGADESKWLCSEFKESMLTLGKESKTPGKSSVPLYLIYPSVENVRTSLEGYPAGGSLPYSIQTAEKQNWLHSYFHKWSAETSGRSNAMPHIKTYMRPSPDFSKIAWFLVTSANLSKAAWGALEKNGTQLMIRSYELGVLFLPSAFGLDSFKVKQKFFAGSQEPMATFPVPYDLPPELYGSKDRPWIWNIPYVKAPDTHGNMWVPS
# Method in brief: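 Recombinant human Tdp1 (1 nM final), expressed in E. coli, preincubated 15 min with compound. Then 15 nM 5'-biotin/3'-phosphotyrosine-FITC DNA substrate added for 5 min at room temperature. AlphaScreen beads (10 ug/ml) added for 10 min; cleavage gives signal loss.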
# [11] = target: Vitamin D3 receptor (Homo sapiens) (UniProt P11473); assay: qHTS for Inhibitors of the vitamin D receptor (VDR): Hit Validation in Primary Screen (AID 602199); conditions: VDR-coactivator inhibition assay, qHTS confirmation; further: potency means the concentration at half of the fitted maximal effect
# Vitamin D3 receptor (Homo sapiens), sequence (P11473 whole entry, looked up, the tested form may be a part): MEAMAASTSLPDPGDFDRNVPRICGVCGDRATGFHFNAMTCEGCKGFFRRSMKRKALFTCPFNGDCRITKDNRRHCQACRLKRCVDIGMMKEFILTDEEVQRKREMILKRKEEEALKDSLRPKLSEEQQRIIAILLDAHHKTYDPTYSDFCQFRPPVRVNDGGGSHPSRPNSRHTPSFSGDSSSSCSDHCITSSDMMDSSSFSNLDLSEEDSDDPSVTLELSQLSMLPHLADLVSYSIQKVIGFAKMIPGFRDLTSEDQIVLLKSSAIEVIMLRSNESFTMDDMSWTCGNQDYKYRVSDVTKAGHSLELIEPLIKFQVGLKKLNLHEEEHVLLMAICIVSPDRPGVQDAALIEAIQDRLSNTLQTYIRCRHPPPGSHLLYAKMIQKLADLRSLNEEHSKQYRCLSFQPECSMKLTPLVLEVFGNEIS
# Method in brief: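 Fluorescence polarization assay of VDR binding to Alexa 647-labelled SRC2-3 coactivator peptide: 800nM VDR with 5uM LG19078 agonist, compounds, 2 h at room temperature, read Ex 620 nm/Em 688 nm.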
# [12] = target: Vitamin D3 receptor (Homo sapiens) (UniProt P11473); assay: qHTS for Inhibitors of the vitamin D receptor (VDR): Hit Validation using a Fluorescein Assay (AID 602200); conditions: VDR-coactivator binding, fluorescein fluorescence polarization; further: potency means the concentration at half of the fitted maximal effect
# Method in brief: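 Fluorescence polarization (Ex 495 nm/Em 520 nm) read after 2 h at room temperature, reporting disruption of binding between 1.5 uM VDR-LBD, liganded by 5 uM LG19078, and 5 nM fluorescein-labelled SRC2-3 coactivator peptide (final concentrations).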
# [13] = target: Vitamin D3 receptor (Homo sapiens) (UniProt P11473); assay: qHTS for Inhibitors of the vitamin D receptor (VDR): Hit Validation using a Beta-Lactamase Assay (AID 602202); further: potency means the concentration at half of the fitted maximal effect
# Method in brief: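 Stably transfected HEK293 cells express a VDR–GAL4 DNA-binding-domain fusion driving a UAS beta-lactamase reporter, stimulated by agonist LG190178. Compounds were added 4 h after plating and incubated 18 h. A FRET beta-lactam substrate was then added for 2 h and cleaved substrate emission read at 447 nm.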
# [14] = qHTS for Inhibitors of the vitamin D receptor (VDR): Hit Validation using a Cytotoxicity Assay (AID 602204);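 further: cells co-treated with VDR agonist LG190178 at 300 nM; potency means the concentration at half of the fitted maximal effect; nearly all actives have a fitted effect of over 75% in size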
# Method in brief: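 Each well held 20,000 cells, incubated 4 h before compounds went in. An 18 h treatment preceded addition of ATP-sensing luminescent reagent, with reading after 30 min; cycloheximide and DMSO controlled the window.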
compound,measurement,setting,value
N#C/C(=C/c1cccn1-c1cccc(C(=O)O)c1)c1ccc(F)cc1,Potency,[1],inactive
same,activation,[2],"-0.882% [at 17.1 µM, percent relative to cAMP agonist control]"
same,Potency,[3],inactive
same,"activity change, negative = inhibition",[4],-6.54% [at 30.8 µM]
same,activation,[5],2.77% [at 30.8 µM]
COc1ccc(-c2cnnc(N/N=C/c3ccc(O)c(O)c3)n2)cc1,Potency,[1],inactive
same,Potency,[2],inactive
same,Potency,[3],inactive
same,Potency,[4],inactive
same,Potency,[5],inactive
Cc1ccc(N(Cc2cccs2)C(=O)c2ccco2)cc1,Potency,[1],inactive
same,Potency,[2],inactive
same,Potency,[3],inactive
same,Potency,[4],inactive
same,Potency,[5],inactive
COc1cc(O)c(C=NN2C(=O)CSC2=S)c(OC)c1,Potency,[1],inactive
same,Potency,[2],inactive
same,Potency,[3],inactive
same,Potency,[4],inactive
same,Potency,[5],inactive
Cc1cc(C)n2nc(C(=O)N/N=C/c3c4ccccc4cc4ccccc34)nc2n1,Potency,[1],inactive
same,activation,[2],"2.45% [at 17.1 µM, percent relative to cAMP agonist control]"
same,Potency,[3],inactive
same,"activity change, negative = inhibition",[4],4.99% [at 30.8 µM]
same,activation,[5],34.9% [at 30.8 µM]
CC(C)C[C@H](NC(=O)C1(c2ccccc2)CCN(C(=O)OC(C)(C)C)CC1)C(=O)N1CCC[C@H]1C(=O)O,Potency,[1],inactive
same,Potency,[2],inactive
same,Potency,[3],inactive
same,Potency,[4],inactive
same,Potency,[5],inactive
CS(=O)(=O)N1CCN(c2ccc([N+](=O)[O-])c(NCc3ccc(Cl)cc3)c2)CC1,Potency,[1],inactive
same,activation,[2],"-0.717% [at 17.1 µM, percent relative to cAMP agonist control]"
same,Potency,[3],inactive
same,"activity change, negative = inhibition",[4],-6.75% [at 30.8 µM]
same,activation,[5],12% [at 30.8 µM]
CCOC(=O)C(C)n1nc(-c2ccccc2)c2ccccc2c1=O (stereo not drawn),Potency,[1],inactive
same,Potency,[2],inactive
same,Potency,[3],inactive
same,Potency,[4],inactive
same,Potency,[5],inactive
CCOc1cccc(C(=O)Nc2ccc3oc(Cc4ccc(Cl)cc4)nc3c2)c1,Potency,[1],inactive
same,activation,[2],"0% [at 17.1 µM, percent relative to cAMP agonist control]"
same,Potency,[3],inactive
same,"activity change, negative = inhibition",[4],-8.02% [at 30.8 µM]
same,activation,[5],18.7% [at 30.8 µM]
COc1ccc(-c2cc(=O)oc3c(O)c(O)ccc23)cc1,Potency,[1],inactive
same,Potency,[2],inactive
same,Potency,[3],inactive
same,Potency,[4],inactive
same,Potency,[5],inactive
COc1cc(O)c(C(CC(=O)N2CCCC(C)C2)c2ccc3c(c2)OCO3)c(OC)c1 (stereo not drawn),Potency,[1],inactive
same,activation,[2],"-10.6% [at 17.1 µM, percent relative to cAMP agonist control]"
same,Potency,[3],inactive
same,"activity change, negative = inhibition",[4],-20% [at 30.8 µM]
same,activation,[5],13.2% [at 30.8 µM]
Clc1ccc(CON/C=N/c2ncnc3sccc23)cc1,Potency,[1],inactive
same,activation,[2],"8% [at 17.1 µM, percent relative to cAMP agonist control]"
same,Potency,[3],inactive
same,"activity change, negative = inhibition",[4],-10% [at 30.8 µM]
same,activation,[5],11.3% [at 30.8 µM]
CC(C)Cn1nc(NS(=O)(=O)c2cccc3nonc23)c2cc3ccccc3nc21,Potency,[1],inactive
same,Potency,[2],inactive
same,Potency,[3],inactive
same,Potency,[4],inactive
same,Potency,[5],inactive
COc1cc(/C=C2/SC(=S)N(c3c(C)n(C)n(-c4ccccc4)c3=O)C2=O)ccc1O,Potency,[1],inactive
same,activation,[2],"9.4% [at 17.1 µM, percent relative to cAMP agonist control]"
same,Potency,[3],inactive
same,"activity change, negative = inhibition",[4],-24.4% [at 30.8 µM]
same,activation,[5],11.7% [at 30.8 µM]
CCOP(=O)(OCC)C(Cc1ccccc1)N=C(c1ccccc1)c1ccccc1 (stereo not drawn),Potency,[1],inactive
same,activation,[2],"2.26% [at 17.1 µM, percent relative to cAMP agonist control]"
same,Potency,[3],inactive
same,"activity change, negative = inhibition",[4],3.36% [at 30.8 µM]
same,activation,[5],12.6% [at 30.8 µM]
Cc1ccc(C)c(CSC2=NC(C)(C)Nc3ccccc32)c1,Potency,[1],inactive
same,Potency,[2],inactive
same,outcome,[3],inactive [at 12.7 µM]
same,Potency,[4],inactive
same,Potency,[5],inactive
O=C(Nc1nc(-c2ccc(Cl)cc2)cs1)C1=COCCO1,Potency,[1],inactive
same,activation,[2],"5.12% [at 17.1 µM, percent relative to cAMP agonist control]"
same,Potency,[3],inactive
same,"activity change, negative = inhibition",[4],-14.7% [at 30.8 µM]
same,activation,[5],13.1% [at 30.8 µM]
CC(C)OC(=O)C(C#N)c1nc2ccccc2nc1N1CCCC1 (stereo not drawn),"activity change, negative = inhibition",[6],8.73% [at 17.2 µM]
same,"activity change, negative = inhibition",[7],-13.2% [at 17.2 µM]
same,outcome,[8],inactive
same,Potency,[9],> 20.6 µM
same,Potency,[1],inactive
same,activation,[2],"3.69% [at 17.1 µM, percent relative to cAMP agonist control]"
same,Potency,[3],inactive
same,"activity change, negative = inhibition",[4],-19.9% [at 30.8 µM]
same,activation,[5],3.58% [at 30.8 µM]
O=C(NNC(=O)c1cc2cc(Br)ccc2oc1=O)c1ccc(O)cc1O,Potency,[10],56.2 µM (active)
same,Potency,[1],inactive
same,Potency,[2],inactive
same,Potency,[3],inactive
same,Potency,[4],inactive
O=C(Nc1ccccc1Cl)/C(Cl)=C(\Cl)S(=O)c1ccccc1 (stereo not drawn),Potency,[11],3.36 µM (active)
same,Potency,[12],3.16 µM (active)
same,Potency,[13],3.66 µM (active)
same,Potency,[14],20.6 µM (active)
same,Potency,[1],inactive
same,Potency,[2],inactive
same,Potency,[3],inactive
same,Potency,[4],inactive
same,Potency,[5],inactive
